Drawing on PubChem BioAssay (Tox21), this text covers outcome and Potency for nine molecules.

The target of assay [1] is Peroxisome proliferator-activated receptor delta (Homo sapiens) (UniProt Q03181). Briefly: qHTS assay to identify small molecule agonists of the peroxisome proliferator-activated receptor delta (PPARd) signaling pathway (AID 743212). A digest of the protocol:
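HEK293H PPARd-bla cells; 5 h preincubation 37 C/5% CO2; compound (DMSO) 37 C; LiveBLAzer B/G FRET substrate 2 h RT; fluorescence intensity.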

Assay [2] has the same target. The experiment in a line: qHTS assay to identify small molecule antagonists of the peroxisome proliferator-activated receptor delta (PPARd) signaling pathway (AID 743215; active means well fitted inhibition curve with a large enough effect in the signal ratio in the repeat runs, not every such curve was filed as active; the % refers to the signal ratio;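 further: cells stimulated with agonist L165041 at 300 nM final during compound exposure; series mostly up to about 62 µM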). The procedure, abridged: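 PPARd-bla HEK293H cells (UAS-bla reporter) preincubated 5 h, then given compound plus 300 nM final L165041 agonist for 17 h at 37 C. Beta-lactamase activity read by LiveBLAzer B/G FRET substrate fluorescence after 2 h at room temperature.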
For orientation: qHTS replaces the single test concentration by a dilution series.

For assay [3], the target named is Bile acid receptor (Homo sapiens) (UniProt Q96RI1). Briefly: qHTS assay to identify small molecule agonists of the farnesoid-X-receptor (FXR) signaling pathway (AID 743220; active means well fitted activation curve with a large enough effect in the signal ratio in the repeat runs, not every such curve was filed as active; the % refers to the signal ratio). A digest of the protocol: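 Beta-lactamase reporter under UAS control in GeneBLAzer FXR HEK 293T cells (5000/well) measured with LiveBLAzer FRET substrate after 2 h at room temperature. Compound exposure lasted 16 h at 37C.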

For assay [4], the target named is Vitamin D3 receptor (Homo sapiens) (UniProt P11473). The experiment in a line: qHTS assay to identify small molecule agonists of the vitamin D receptor (VDR) signaling pathway (AID 743222). The procedure, abridged:
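VDR-bla cells plated 4 h at 37 C, then exposed to compounds for 16 h at 37 C. Beta-lactamase reporter activity measured by fluorescence after 2 h room-temperature loading with LiveBLAzer B/G FRET substrate.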

Assay [5] has the same target. Briefly: qHTS assay to identify small molecule antagonists of the vitamin D receptor (VDR) signaling pathway (AID 743223; active means well fitted inhibition curve with a large enough effect in the signal ratio in the repeat runs, not every such curve was filed as active; the % refers to the signal ratio). A digest of the protocol:
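Quantitative HTS in VDR-bla reporter cells stimulated with 1alpha,25-dihydroxyvitamin D3, 3 nM final. Compound exposure 16 h, 37C, 5% CO2. Read-out: beta-lactamase FRET substrate fluorescence, 2 h RT.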

Assay [6] can be described thus: qHTS assay to identify small molecule agonists of the NFkB signaling pathway (AID 1159509; active means well fitted curve in the direction sought with a large enough effect in the signal ratio in the repeat runs, not every such curve was filed as active; the % refers to the signal ratio; further: series mostly up to about 61 µM). A digest of the protocol: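 NFkB-bla ME-180 cells carry a beta-lactamase reporter under an NF-kB response element. They were plated overnight, then exposed to compounds for 5 h at 37 C. Read-out is LiveBLAzer FRET after 1.5 hr at room temperature (405 nm excitation; 460/530 nm emission).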

Assay [7] can be described thus: qHTS assay to identify small molecule agonists of the NFkB signaling pathway - cell viability counter screen (AID 1159515). Further: series mostly up to about 61 µM; nearly all actives have a fitted effect of over 55% in size. A digest of the protocol:
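NFkB-bla ME-180 cells, 2,000/well, plated overnight at 37 C; compound added for 5 hr at 37 C. Viability read in the same wells as the bla reporter, by CellTiter-Glo luminescence after 30 min at room temperature.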

A short description of assay [8]: qHTS assay to identify small molecule agonists of the endoplasmic reticulum stress response signaling pathway - cell viability counter screen (AID 1159517).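 Further: HeLa cells carrying an ER stress response element beta-lactamase reporter; series mostly up to about 61 µM; nearly all actives have a fitted effect of over 50% in size.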 The procedure, abridged:
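HeLa cells carrying an ESRE-driven beta-lactamase reporter receive compound for 5 hr at 37 C. Cell viability is then gauged with CellTiter-Glo by luminescence, 30 min at room temperature.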

Assay [9] is described as follows: qHTS assay to identify small molecule antagonists of the retinoid-related orphan receptor gamma (ROR-gamma) signaling pathway - cell viability counter screen (AID 1159520; active means well fitted curve in the direction sought with a large enough effect in the repeat runs; an effect the other way counts as inactive or inconclusive; further: nearly all actives have a fitted effect of over 50% in size). A digest of the protocol: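 Cytotoxicity was read from cellular ATP (CellTiter-Glo luminescence) after 16 hr at 37 C with 1 uM doxycycline induction. The inducer was added 2 hr after compound transfer to Tet-on ROR gamma CHO cells.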

The target in assay [10] is Nuclear receptor ROR-gamma (Homo sapiens) (UniProt P51449). Briefly: qHTS assay to identify small molecule antagonists of the retinoid-related orphan receptor gamma (ROR-gamma) signaling pathway (AID 1159521; active means well fitted curve in the direction sought with a large enough effect in the repeat runs; an effect the other way counts as inactive or inconclusive; further: nearly all actives have a fitted effect of over 50% in size; further: potency means the concentration at half of the fitted maximal effect). The procedure, abridged: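 Inducible-expression reporter assay: doxycycline (1 uM final) switched on RORγ in CHO cells bearing a ROR response element-luciferase construct, with test compounds present from 2 h beforehand. Decreased luminescence after 16 h defined antagonist activity.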

Assay [11] is described as follows: qHTS assay to identify small molecule agonists of the AP-1 signaling pathway - cell viability counter screen (AID 1159525). Further: nearly all actives have a fitted effect of over 55% in size. A digest of the protocol:
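Luminescent ATP readout (Cell Titer Glo, 30 min RT), normalised to DMSO and tetra n-octyl ammonium bromide controls. Cells were ME-180 AP-1-bla in 0.5% dialyzed FBS Opti-MEM, with a 5 h, 37 °C compound exposure.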

Assay [12] is described as follows: qHTS assay to identify small molecule agonists of the AP-1 signaling pathway (AID 1159526).
The nature of assay [13]: qHTS assay to identify small molecule antagonists of the peroxisome proliferator-activated receptor delta (PPARd) signaling pathway - cell viability counter screen (AID 743213; active means well fitted curve in the direction sought with a large enough effect in the repeat runs; an effect the other way counts as inactive or inconclusive; further: nearly all actives have a fitted effect of over 50% in size). A digest of the protocol: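 Viability counter-screen, qHTS format: PPARd-bla HEK293H, L165041 300 nM final, 17 h compound exposure at 37 C, CellTiter-Glo luminescence after 30 min RT.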
In assay [14] the target is Bile acid receptor (Homo sapiens) (UniProt Q96RI1). Briefly: qHTS assay to identify small molecule antagonists of the farnesoid-X-receptor (FXR) signaling pathway (AID 743217; active means well fitted inhibition curve with a large enough effect in the signal ratio in the repeat runs, not every such curve was filed as active; the % refers to the signal ratio). The procedure, abridged:
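FXR-UAS-bla HEK 293T cells (beta-lactamase reporter) given compound plus chenodeoxycholic acid (50 uM final), 16 h at 37C. LiveBLAzer B/G FRET substrate added for 2 h at room temperature; fluorescence read.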

The nature of assay [15]: qHTS assay to identify small molecule agonists of the farnesoid-X-receptor (FXR) signaling pathway - cell viability counter screen (AID 743218; active means well fitted curve in the direction sought with a large enough effect in the repeat runs; an effect the other way counts as inactive or inconclusive; further: nearly all actives have a fitted effect of over 45% in size). The procedure, abridged:
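FXR-UAS-bla HEK 293T cells exposed to compounds for 16 h at 37C. Cytotoxicity read in the same wells by CellTiter-Glo luminescence after 30 min at room temperature, following the beta-lactamase FRET read.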

Assay [16] in a line: qHTS assay to identify small molecule antagonists of the farnesoid-X-receptor (FXR) signaling pathway - cell viability counter screen (AID 743221; active means well fitted cell-killing curve with a large enough effect in the repeat runs, not every such curve was filed as active; further: nearly all actives have a fitted effect of over 50% in size). The procedure, abridged:
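Cytotoxicity is taken from ATP luminescence (CellTiter-Glo, 30 min, room temperature) in FXR-bla HEK 293T cells previously incubated 16 h at 37 C with compound and chenodeoxycholic acid at 50 uM final.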

The nature of assay [17]: qHTS assay to identify small molecule antagonists of the vitamin D receptor (VDR) signaling pathway - cell viability counter screen (AID 743225; active means well fitted curve in the direction sought with a large enough effect in the repeat runs; an effect the other way counts as inactive or inconclusive; further: nearly all actives have a fitted effect of over 50% in size). The procedure, abridged:
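Same-well multiplex: following 16 h treatment of HEK 293T cells carrying a UAS-driven beta-lactamase reporter with compound and agonist (3 nM final), and a 2 h FRET substrate step, CellTiter-Glo was added and luminescence read after 30 min.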

A short description of assay [18]: qHTS assay to identify small molecule agonists of the peroxisome proliferator-activated receptor delta (PPARd) signaling pathway - cell viability counter screen (AID 743211; active means well fitted curve in the direction sought with a large enough effect in the repeat runs; an effect the other way counts as inactive or inconclusive; further: nearly all actives have a fitted effect of over 55% in size). A digest of the protocol:
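Tox21 library compounds, delivered in DMSO, were incubated 17 h with PPARd-bla HEK293H cells; cytotoxicity was taken from CellTiter-Glo luminescence read 30 min after reagent addition.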

Assay [19] can be described thus: qHTS assay to identify small molecule agonists of the vitamin D receptor (VDR) signaling pathway - cell viability counter screen (AID 743224; active means well fitted curve in the direction sought with a large enough effect in the repeat runs; an effect the other way counts as inactive or inconclusive). A digest of the protocol:
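VDR-bla cells, 4 h after plating, exposed to compounds for 16 h at 37C; viability then read in the same wells as CellTiter-Glo luminescence after 30 min at room temperature, following the bla FRET read.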

Inconclusive results are not listed. A number with no mark means an inactive call. The source made the active and inactive calls. Unless noted, the call rests on the fitted dose curve.

Peroxisome proliferator-activated receptor delta (Homo sapiens), sequence (Q03181 whole entry, looked up): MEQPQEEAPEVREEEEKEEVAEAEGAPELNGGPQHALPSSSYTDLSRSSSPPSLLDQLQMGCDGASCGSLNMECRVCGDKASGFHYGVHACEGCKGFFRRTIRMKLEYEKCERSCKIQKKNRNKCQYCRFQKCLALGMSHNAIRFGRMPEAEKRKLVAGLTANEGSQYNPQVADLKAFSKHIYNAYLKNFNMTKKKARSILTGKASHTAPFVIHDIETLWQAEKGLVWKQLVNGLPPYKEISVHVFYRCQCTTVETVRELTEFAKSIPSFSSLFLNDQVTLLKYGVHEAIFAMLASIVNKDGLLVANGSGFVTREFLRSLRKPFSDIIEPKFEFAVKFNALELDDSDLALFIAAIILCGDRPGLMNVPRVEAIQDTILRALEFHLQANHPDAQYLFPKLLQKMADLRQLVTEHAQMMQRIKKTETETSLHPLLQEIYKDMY
Bile acid receptor (Homo sapiens), sequence (Q96RI1 whole entry, looked up): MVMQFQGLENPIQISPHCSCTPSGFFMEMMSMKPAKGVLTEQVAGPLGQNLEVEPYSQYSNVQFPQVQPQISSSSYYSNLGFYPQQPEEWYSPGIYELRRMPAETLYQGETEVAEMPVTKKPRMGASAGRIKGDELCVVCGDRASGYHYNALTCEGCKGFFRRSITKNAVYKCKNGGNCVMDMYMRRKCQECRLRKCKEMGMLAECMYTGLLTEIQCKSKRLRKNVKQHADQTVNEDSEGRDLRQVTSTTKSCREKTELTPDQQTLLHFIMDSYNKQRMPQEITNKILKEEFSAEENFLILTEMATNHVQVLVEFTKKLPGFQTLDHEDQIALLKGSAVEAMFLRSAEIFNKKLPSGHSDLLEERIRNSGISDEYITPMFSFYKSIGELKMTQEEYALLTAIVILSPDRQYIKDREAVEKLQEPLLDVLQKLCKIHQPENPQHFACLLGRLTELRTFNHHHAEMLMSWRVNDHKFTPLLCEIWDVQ
Vitamin D3 receptor (Homo sapiens), sequence (P11473 whole entry, looked up): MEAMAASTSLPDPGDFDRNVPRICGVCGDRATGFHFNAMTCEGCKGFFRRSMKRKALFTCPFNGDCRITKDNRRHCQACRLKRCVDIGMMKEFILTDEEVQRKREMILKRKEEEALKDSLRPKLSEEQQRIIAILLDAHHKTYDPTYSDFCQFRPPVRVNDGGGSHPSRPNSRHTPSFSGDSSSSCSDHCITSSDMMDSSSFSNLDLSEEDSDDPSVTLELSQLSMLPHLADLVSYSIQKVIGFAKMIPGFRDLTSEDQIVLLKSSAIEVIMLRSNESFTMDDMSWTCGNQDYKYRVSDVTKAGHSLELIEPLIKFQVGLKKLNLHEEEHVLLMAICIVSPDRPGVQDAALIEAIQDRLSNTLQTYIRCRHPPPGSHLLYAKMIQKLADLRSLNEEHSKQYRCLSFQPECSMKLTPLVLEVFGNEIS

On to `COc1cc(NCc2ccc3nc(N)nc(N)c3c2C)cc(OC)c1OC`, for which the molecule was classed as inactive in assay [1], in [4], in assay [5], in [6] and in [12]. Further, the Potency result in [2], in assay [3], in assay [7], in assay [8], in assay [9] and in [10] was “inactive” in each case. In addition, in assay [11], the Potency entry is “inactive”.
In the case of `CC(C)(O)CCc1ccccc1`, the molecule was classed as inactive in assay [1], in assay [14], in assay [4], in [6] and in assay [12]. Moreover, the Potency entry in assay [13], in [2], in assay [15], in assay [3], in assay [16] and in [17] was “inactive” each time. Further, the Potency entry in assay [7], in assay [8], in assay [9], in assay [10] and in [11] was “inactive” throughout.
Consider `O=C(O)CNC(=O)c1ccccc1I`, for which the Potency entry in assay [18], in [13], in assay [2], in assay [15], in assay [16] and in assay [19] was “inactive” in each case. The Potency entry in assay [17], in assay [7], in [8], in [9] and in assay [11] was “inactive” throughout. In addition, the result in [1], in assay [14], in assay [4], in assay [6] and in assay [12] was inactive.
With `CCCCCCOC(=O)CCCCC`, the Potency entry in assay [18], in assay [13], in assay [15], in [16], in [7] and in [8] was “inactive” each time. The Potency result in assay [11] is “inactive”. The molecule was called inactive in assay [4], in assay [5], in [6] and in assay [12].
Turning to `O=[N+]([O-])C1(Br)COCOC1`, the Potency result in assay [15], in assay [3], in assay [17], in [7], in assay [8] and in assay [11] was “inactive” each time. Besides, the call in assay [4], in [6] and in [12] was inactive. Further, the Potency in assay [10] is 24.3 µM (active).
Take `CC(=O)OCCC(C)CC(C)(C)C` (stereo not given): the Potency entry in assay [18], in assay [13], in assay [2], in [3], in [16] and in assay [7] was “inactive” each time. In addition, the Potency result in [8], in [10] and in [11] was “inactive” throughout. In addition, the molecule was classed as inactive in assay [1], in [14], in assay [4], in assay [5], in [6] and in assay [12].
Regarding `CCOC(=O)c1ccc(NC(=O)CN2CCCCC2)cc1`, the Potency result in assay [18], in [13], in [2], in [16], in [19] and in assay [17] was “inactive” in each case. Also, the Potency entry in [7], in [8], in [10] and in assay [11] was “inactive” in each case. Also, the molecule was called inactive in [1], in assay [4], in [5], in assay [6] and in [12].
With `SCCc1cnccn1`, the Potency result in assay [15], in assay [16], in assay [19], in [17], in assay [7] and in [8] was “inactive” each time. The Potency entry in [9], in assay [10] and in assay [11] was “inactive” each time. Besides, the result in assay [6] and in assay [12] was inactive.
As for `CC(=O)OCCC1CCCCC1`, the Potency entry in assay [18], in assay [13], in assay [2], in assay [19], in [17] and in assay [7] was “inactive” in each case. The Potency result in assay [8], in [10] and in [11] was “inactive” in each case. The outcome in [1], in assay [4], in assay [5], in assay [6] and in assay [12] was inactive.
